# Measurements reported in the supplement of paper PMC8728848.
# The entries come from a sample that favours the strongest signals as a whole.
# Experiments:
# Assay in all cases: glycan array binding signal (z-score within array); higher = stronger binding
# Details in all cases: glycan notation: IUPAC condensed, linker removed
# [1] = biological target: Gal3S(b1-4)Glc
# Method in brief: (§1)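 Columns mapping to the same glycan were averaged after glycan names were converted to IUPAC-condensed notation. The data come from 3228 arrays in the Consortium for Functional Glycomics database, limited to those with an available protein sequence. Binding is reported as a within-array Z-score averaged across arrays of one protein sequence and across linkers.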
# [2] = biological target: Gal3S(b1-4)[Fuc(a1-3)]GlcNAc6S
# Method in brief: as §1
# [3] = biological target: GalNAc(b1-3)Gal(a1-4)Gal(b1-4)GlcNAc(b1-3)Gal(b1-4)Glc
# Method in brief: as §1
# [4] = biological target: GalNAc(b1-4)Gal(b1-4)Glc
# Method in brief: as §1
# [5] = biological target: GlcNAc(b1-2)Man(a1-3)[GlcNAc(b1-2)Man(a1-6)]Man(b1-4)GlcNAc(b1-4)[Fuc(a1-6)]GlcNAc
# Method in brief: as §1
# [6] = biological target: GlcNAc(b1-2)[GlcNAc(b1-6)]Man(a1-6)[GlcNAc(b1-2)Man(a1-3)]Man(b1-4)GlcNAc(b1-4)GlcNAc
# Method in brief: as §1
# [7] = biological target: GlcNAc(b1-3)Gal(b1-4)GlcNAc(b1-2)[GlcNAc(b1-3)Gal(b1-4)GlcNAc(b1-6)]Man(a1-6)[GlcNAc(b1-3)Gal(b1-4)GlcNAc(b1-2)Man(a1-3)]Man(b1-4)GlcNAc(b1-4)GlcNAc
# Method in brief: as §1
# [8] = biological target: GlcNAc(b1-3)Gal(b1-4)GlcNAc(b1-3)Gal(b1-4)GlcNAc(b1-3)GalNAc
# Method in brief: as §1
# [9] = biological target: Man(a1-3)[Man(a1-6)]Man(b1-4)GlcNAc(b1-4)GlcNAc
# Method in brief: as §1
# [10] = biological target: Man(a1-3)[Man(a1-6)]Man(b1-4)GlcNAc(b1-4)[Fuc(a1-6)]GlcNAc
# Method in brief: as §1
# [11] = biological target: Neu5Ac(a2-3)Gal(b1-3)GlcNAc(b1-2)Man
# Method in brief: as §1
# [12] = biological target: Neu5Ac(a2-3)Gal(b1-3)GlcNAc(b1-6)GalNAc
# Method in brief: as §1
# [13] = biological target: Neu5Ac(a2-3)Gal(b1-3)[Fuc(a1-4)]GlcNAc
# Method in brief: as §1
# [14] = biological target: Neu5Ac(a2-3)Gal(b1-3)[Fuc(a1-4)]GlcNAc(b1-3)Gal(b1-3)[Fuc(a1-4)]GlcNAc
# Method in brief: as §1
# [15] = biological target: Neu5Ac(a2-3)Gal(b1-4)GlcNAc(b1-2)[Neu5Ac(a2-3)Gal(b1-4)GlcNAc(b1-6)]Man(a1-6)[Neu5Ac(a2-3)Gal(b1-4)GlcNAc(b1-2)Man(a1-3)][GlcNAc(b1-4)]Man(b1-4)GlcNAc(b1-4)GlcNAc
# Method in brief: as §1
# [16] = biological target: Neu5Ac(a2-3)Gal(b1-4)GlcNAc(b1-3)Gal(b1-4)GlcNAc(b1-2)Man(a1-3)[Neu5Ac(a2-3)Gal(b1-4)GlcNAc(b1-3)Gal(b1-4)GlcNAc(b1-2)Man(a1-6)]Man(b1-4)GlcNAc(b1-4)GlcNAc
# Method in brief: as §1
# [17] = biological target: Neu5Ac(a2-3)Gal(b1-4)[Fuc(a1-3)]GlcNAc(b1-3)GalNAc
# Method in brief: as §1
# [18] = biological target: Neu5Ac(a2-3)Gal6S(b1-4)GlcNAc
# Method in brief: as §1
# [19] = biological target: Neu5Ac(a2-3)Gal6S(b1-4)[Fuc(a1-3)]GlcNAc
# Method in brief: as §1
# [20] = biological target: Neu5Ac(a2-3)[Neu5Ac(a2-6)]GalNAc
# Method in brief: as §1
# [21] = biological target: Neu5Ac(a2-6)Gal(b1-4)GlcNAc(b1-2)Man(a1-3)[GlcNAc(b1-4)][Neu5Ac(a2-6)Gal(b1-4)GlcNAc(b1-2)Man(a1-6)]Man(b1-4)GlcNAc(b1-4)GlcNAc
# Method in brief: as §1
# [22] = biological target: Neu5Ac(a2-6)Gal(b1-4)GlcNAc(b1-2)Man(a1-3)[Neu5Ac(a2-6)Gal(b1-4)GlcNAc(b1-2)Man(a1-6)]Man(b1-4)GlcNAc(b1-4)GlcNAc
# Method in brief: as §1
# [23] = biological target: Neu5Ac(a2-6)Gal(b1-4)GlcNAc(b1-2)Man(a1-6)[Gal(b1-4)GlcNAc(b1-2)Man(a1-3)]Man(b1-4)GlcNAc(b1-4)GlcNAc
# Method in brief: as §1
# [24] = biological target: Neu5Ac(a2-6)Gal(b1-4)GlcNAc(b1-2)[Neu5Ac(a2-6)Gal(b1-4)GlcNAc(b1-4)]Man(a1-3)[GlcNAc(b1-4)][Neu5Ac(a2-6)Gal(b1-4)GlcNAc(b1-2)[Neu5Ac(a2-6)Gal(b1-4)GlcNAc(b1-6)]Man(a1-6)]Man(b1-4)GlcNAc(b1-4)GlcNAc
# Method in brief: as §1
# [25] = biological target: Neu5Ac(a2-8)Neu5Ac(a2-3)[GalNAc(b1-4)]Gal(b1-4)Glc
# Method in brief: as §1
# [26] = biological target: Neu5Ac9Ac(a2-6)Gal(b1-4)GlcNAc
# Method in brief: as §1
# [27] = biological target: Neu5Gc(a2-6)Gal(b1-4)GlcNAc
# Method in brief: as §1
binder,measurement,setting,value
"Arath Fbox (Arabidopsis thaliana), NP_178341.1 (protein) EFTWGRKRRVKSESSPFDSFPEDCISYIISFTNPRDACVAATVSKTFESTVKSDIIWEKFLPADYESLIPPSRVFSSKKELYFSLCNDPVLFDDDKKSVWLEKASGKRCLMLSAMNLSIIWGDNPQYWQWIPIPESRFEKVAKLRDVCWFEIRGRTNTRVLSPRTRYSAYIVFKGVDKCYGFQNVAIEAAVGVVGQEPSRRLICFSEAIRRGRRNVVKPKQREDGWMEIELGEFFNDGGIMDNDEIEMSALETKQLNRKCGLIIQGIEIRPAKILAAAAASFLEQKLISEEDLNSAVDHHHHHH",glycan array binding signal (z-score),[1],1
same,glycan array binding signal (z-score),[2],2.7
same,glycan array binding signal (z-score),[3],-0.087
same,glycan array binding signal (z-score),[4],0.06
same,glycan array binding signal (z-score),[5],0.585
same,glycan array binding signal (z-score),[6],-0.389
same,glycan array binding signal (z-score),[7],0.161
same,glycan array binding signal (z-score),[8],-0.761
same,glycan array binding signal (z-score),[9],-0.721
same,glycan array binding signal (z-score),[10],-0.72
same,glycan array binding signal (z-score),[11],-0.092
same,glycan array binding signal (z-score),[12],-0.024
same,glycan array binding signal (z-score),[13],-0.597
same,glycan array binding signal (z-score),[14],0.221
same,glycan array binding signal (z-score),[15],-0.75
same,glycan array binding signal (z-score),[16],2.64
same,glycan array binding signal (z-score),[17],2.69
same,glycan array binding signal (z-score),[18],-0.45
same,glycan array binding signal (z-score),[19],-0.559
same,glycan array binding signal (z-score),[20],-0.205
same,glycan array binding signal (z-score),[21],-0.647
same,glycan array binding signal (z-score),[22],-0.41
same,glycan array binding signal (z-score),[23],3.21
same,glycan array binding signal (z-score),[24],-0.533
same,glycan array binding signal (z-score),[25],-0.467
same,glycan array binding signal (z-score),[26],-0.681
same,glycan array binding signal (z-score),[27],2.49
